# Assay results published in PMC7862700, “An all-to-all approach to the identification of sequence-specific readers for epigenetic DNA modifications on cytosine”.
# Columns and labels:
# Assay in all cases: DAPPL (digital affinity profiling via proximity ligation, sequencing); 10 mM Tris-HCl pH 7.5, 50 mM NaCl, 1 mM DTT, 4% glycerol, room temperature, 30 min; GST-TFs on glutathione beads, 16-mer random dsDNA library, 0.1% formaldehyde crosslink after washing; high values mean tight binding
# FLI1 = target: T1, FLI1 (Homo sapiens, UniProt Q01543 1-452); conditions: protein: recombinant; tags: N-terminal GST; dsDNA, one strand shown
# T1 sequence: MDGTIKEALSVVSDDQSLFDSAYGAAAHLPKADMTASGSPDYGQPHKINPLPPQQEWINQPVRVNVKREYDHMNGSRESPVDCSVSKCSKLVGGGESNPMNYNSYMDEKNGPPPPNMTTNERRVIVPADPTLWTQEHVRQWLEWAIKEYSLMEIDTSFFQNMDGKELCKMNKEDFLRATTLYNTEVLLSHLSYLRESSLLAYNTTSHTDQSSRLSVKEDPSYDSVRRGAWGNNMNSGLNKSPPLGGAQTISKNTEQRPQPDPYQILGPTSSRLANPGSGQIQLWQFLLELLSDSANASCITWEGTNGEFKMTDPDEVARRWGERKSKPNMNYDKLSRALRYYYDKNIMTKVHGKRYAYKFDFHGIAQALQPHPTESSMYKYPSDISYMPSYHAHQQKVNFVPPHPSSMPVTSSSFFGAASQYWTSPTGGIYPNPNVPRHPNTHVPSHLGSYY
# Procedure, shortened: (§1)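 A tag-only sample was pooled with DNA-barcoded human transcription factors that had been expressed in yeast as GST fusions and captured on glutathione beads. The pools were incubated for 30 min at room temperature with 200 nmole of a random double-stranded 16-mer DNA library in Tris/NaCl/DTT/glycerol buffer, then washed, crosslinked with 0.1% formaldehyde, proximity-ligated (BsaI/T4 ligase, 1 h, 37 °C), PCR-amplified and sequenced on an Illumina NextSeq500. Binding signal is each hexamer's read frequency for a factor divided by its frequency for the tag-only sample.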
# ELK1 = target: T2, ELK1 (Homo sapiens, UniProt P19419 1-428); conditions: protein: recombinant; tags: N-terminal GST; dsDNA, one strand shown
# T2 sequence: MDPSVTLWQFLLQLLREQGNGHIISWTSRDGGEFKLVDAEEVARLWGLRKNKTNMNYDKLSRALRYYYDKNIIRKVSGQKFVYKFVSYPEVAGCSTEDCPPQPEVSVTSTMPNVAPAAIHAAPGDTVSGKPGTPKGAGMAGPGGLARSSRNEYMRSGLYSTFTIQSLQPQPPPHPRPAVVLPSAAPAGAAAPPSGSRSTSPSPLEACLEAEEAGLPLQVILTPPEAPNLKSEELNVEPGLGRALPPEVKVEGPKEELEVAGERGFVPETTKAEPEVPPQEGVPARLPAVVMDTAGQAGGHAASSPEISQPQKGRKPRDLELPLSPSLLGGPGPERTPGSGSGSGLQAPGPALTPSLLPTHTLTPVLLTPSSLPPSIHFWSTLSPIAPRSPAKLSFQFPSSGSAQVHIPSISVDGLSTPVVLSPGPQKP
# Procedure, shortened: as §1
# GABPA = target: T3, GABPA (Homo sapiens, UniProt Q06546 1-454); conditions: protein: recombinant; tags: N-terminal GST; dsDNA, one strand shown
# T3 sequence: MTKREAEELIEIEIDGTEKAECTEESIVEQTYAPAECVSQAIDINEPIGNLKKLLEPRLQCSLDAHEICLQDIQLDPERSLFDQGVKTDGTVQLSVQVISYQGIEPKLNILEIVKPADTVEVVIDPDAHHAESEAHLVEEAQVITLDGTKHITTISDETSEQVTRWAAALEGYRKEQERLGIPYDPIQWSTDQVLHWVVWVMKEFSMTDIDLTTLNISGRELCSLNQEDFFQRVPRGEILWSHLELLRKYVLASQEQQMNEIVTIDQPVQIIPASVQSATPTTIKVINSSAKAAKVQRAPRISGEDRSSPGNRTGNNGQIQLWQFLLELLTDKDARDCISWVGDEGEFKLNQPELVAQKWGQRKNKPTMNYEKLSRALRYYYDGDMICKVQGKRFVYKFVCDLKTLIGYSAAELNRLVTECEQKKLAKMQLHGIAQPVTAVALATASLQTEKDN
# Procedure, shortened: as §1
# ERG = target: T4, ERG (Homo sapiens, UniProt P11308 1-479); conditions: protein: recombinant; tags: N-terminal GST; dsDNA, one strand shown
# T4 sequence: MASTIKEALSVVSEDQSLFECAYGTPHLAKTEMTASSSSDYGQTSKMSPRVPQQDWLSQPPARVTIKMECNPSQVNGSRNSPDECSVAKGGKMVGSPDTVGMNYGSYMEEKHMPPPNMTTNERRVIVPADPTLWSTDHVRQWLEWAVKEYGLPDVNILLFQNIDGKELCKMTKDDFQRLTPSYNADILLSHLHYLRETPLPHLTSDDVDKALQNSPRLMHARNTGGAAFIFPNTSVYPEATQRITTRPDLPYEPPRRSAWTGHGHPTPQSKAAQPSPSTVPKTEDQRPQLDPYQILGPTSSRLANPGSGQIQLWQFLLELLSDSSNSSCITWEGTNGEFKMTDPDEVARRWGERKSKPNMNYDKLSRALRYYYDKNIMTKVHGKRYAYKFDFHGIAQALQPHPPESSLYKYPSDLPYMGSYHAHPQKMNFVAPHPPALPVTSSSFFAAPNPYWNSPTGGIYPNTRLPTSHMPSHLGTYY
# Procedure, shortened: as §1
# ELF1 = ELF1 (Homo sapiens, UniProt P32519 1-619); conditions: protein: recombinant; tags: N-terminal GST; dsDNA, one strand shown
# Chain of ELF1 (P32519 whole entry): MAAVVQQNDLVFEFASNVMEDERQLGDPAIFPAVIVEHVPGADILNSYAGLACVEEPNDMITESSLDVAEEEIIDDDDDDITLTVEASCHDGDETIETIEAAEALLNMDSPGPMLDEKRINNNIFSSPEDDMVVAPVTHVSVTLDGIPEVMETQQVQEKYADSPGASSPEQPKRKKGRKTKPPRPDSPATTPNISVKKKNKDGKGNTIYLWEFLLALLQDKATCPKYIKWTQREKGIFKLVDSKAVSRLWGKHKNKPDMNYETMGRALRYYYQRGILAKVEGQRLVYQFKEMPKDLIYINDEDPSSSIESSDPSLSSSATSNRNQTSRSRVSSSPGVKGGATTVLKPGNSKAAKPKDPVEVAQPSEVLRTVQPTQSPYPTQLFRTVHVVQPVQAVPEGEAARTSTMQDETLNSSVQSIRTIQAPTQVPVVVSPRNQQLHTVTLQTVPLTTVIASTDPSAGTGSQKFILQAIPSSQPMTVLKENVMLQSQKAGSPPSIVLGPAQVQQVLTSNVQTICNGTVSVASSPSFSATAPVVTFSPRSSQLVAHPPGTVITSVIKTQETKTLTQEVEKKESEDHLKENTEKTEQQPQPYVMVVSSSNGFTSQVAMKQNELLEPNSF
# Procedure, shortened: as §1
# EHF = target: T5, EHF (Homo sapiens, UniProt Q9NZC4 1-300); conditions: protein: recombinant; tags: N-terminal GST; dsDNA, one strand shown
# T5 sequence: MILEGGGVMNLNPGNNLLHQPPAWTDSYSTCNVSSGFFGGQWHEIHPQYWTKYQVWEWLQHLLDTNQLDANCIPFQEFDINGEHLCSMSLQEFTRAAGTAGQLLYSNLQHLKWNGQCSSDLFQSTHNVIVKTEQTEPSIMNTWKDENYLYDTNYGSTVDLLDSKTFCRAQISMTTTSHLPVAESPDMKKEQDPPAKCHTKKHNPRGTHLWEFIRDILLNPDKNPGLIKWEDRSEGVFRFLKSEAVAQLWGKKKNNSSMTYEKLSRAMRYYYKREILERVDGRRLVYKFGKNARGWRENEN
# Procedure, shortened: as §1
# SPI1 = SPI1 (Homo sapiens, UniProt P17947 1-270); conditions: protein: recombinant; tags: N-terminal GST; dsDNA, one strand shown
# Procedure, shortened: as §1
# SPIB = SPIB (Homo sapiens, UniProt Q01892 1-262); conditions: protein: recombinant; tags: N-terminal GST; dsDNA, one strand shown
# Chain of SPIB (Q01892 whole entry): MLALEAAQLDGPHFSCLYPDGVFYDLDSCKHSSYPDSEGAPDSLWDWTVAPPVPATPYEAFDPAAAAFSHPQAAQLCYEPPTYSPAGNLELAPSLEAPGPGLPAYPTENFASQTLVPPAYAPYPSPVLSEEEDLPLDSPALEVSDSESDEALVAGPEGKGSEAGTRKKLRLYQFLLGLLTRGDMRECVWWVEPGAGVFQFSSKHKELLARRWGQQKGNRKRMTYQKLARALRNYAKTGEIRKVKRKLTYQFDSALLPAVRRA
# Procedure, shortened: as §1
# ELK3 = target: T6, ELK3 (Homo sapiens, UniProt P41970 1-407); conditions: protein: recombinant; tags: N-terminal GST; dsDNA, one strand shown
# T6 sequence: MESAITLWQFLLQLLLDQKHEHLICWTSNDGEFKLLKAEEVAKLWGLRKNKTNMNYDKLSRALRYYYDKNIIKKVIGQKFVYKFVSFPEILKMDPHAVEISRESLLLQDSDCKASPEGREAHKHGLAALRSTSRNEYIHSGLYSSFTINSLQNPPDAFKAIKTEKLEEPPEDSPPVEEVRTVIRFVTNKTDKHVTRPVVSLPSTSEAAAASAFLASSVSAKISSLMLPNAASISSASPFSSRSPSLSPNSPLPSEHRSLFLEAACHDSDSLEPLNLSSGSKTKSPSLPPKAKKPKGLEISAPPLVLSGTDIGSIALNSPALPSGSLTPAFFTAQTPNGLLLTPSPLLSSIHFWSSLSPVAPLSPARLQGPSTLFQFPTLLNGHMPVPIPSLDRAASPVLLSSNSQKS
# Procedure, shortened: as §1
# FEV = target: T7, FEV (Homo sapiens, UniProt Q99581 1-238); conditions: protein: recombinant; tags: N-terminal GST; dsDNA, one strand shown
# T7 sequence: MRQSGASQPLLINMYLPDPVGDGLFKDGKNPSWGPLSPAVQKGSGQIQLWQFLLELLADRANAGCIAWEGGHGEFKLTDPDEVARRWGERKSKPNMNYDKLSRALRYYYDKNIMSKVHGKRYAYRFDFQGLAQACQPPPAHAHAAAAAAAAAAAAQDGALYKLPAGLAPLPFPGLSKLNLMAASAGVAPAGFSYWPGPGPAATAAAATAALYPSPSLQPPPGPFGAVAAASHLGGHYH
# Procedure, shortened: as §1
# ETV5 = ETV5 (Homo sapiens, UniProt P41161 1-510); conditions: protein: recombinant; tags: N-terminal GST; dsDNA, one strand shown
# Chain of ETV5 (P41161 whole entry): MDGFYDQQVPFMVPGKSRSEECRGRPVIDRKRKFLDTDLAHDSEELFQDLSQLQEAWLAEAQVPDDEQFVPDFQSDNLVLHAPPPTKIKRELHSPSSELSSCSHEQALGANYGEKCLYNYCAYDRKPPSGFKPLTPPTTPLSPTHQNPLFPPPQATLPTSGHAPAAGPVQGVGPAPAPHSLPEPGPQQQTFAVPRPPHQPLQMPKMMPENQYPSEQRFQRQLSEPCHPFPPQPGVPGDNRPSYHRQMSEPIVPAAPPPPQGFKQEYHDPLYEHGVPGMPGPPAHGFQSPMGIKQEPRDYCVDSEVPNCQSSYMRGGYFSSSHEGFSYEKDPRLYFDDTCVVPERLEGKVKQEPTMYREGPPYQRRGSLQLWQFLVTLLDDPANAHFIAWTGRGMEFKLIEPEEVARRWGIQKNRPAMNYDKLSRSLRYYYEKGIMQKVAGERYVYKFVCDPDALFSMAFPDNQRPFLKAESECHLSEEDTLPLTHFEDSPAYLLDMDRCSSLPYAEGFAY
# Procedure, shortened: as §1
# HSF1 = HSF1 (Homo sapiens, UniProt Q00613 1-529); conditions: protein: recombinant; tags: N-terminal GST; chain copies: 3; dsDNA, one strand shown
# Chain of HSF1 (Q00613 whole entry): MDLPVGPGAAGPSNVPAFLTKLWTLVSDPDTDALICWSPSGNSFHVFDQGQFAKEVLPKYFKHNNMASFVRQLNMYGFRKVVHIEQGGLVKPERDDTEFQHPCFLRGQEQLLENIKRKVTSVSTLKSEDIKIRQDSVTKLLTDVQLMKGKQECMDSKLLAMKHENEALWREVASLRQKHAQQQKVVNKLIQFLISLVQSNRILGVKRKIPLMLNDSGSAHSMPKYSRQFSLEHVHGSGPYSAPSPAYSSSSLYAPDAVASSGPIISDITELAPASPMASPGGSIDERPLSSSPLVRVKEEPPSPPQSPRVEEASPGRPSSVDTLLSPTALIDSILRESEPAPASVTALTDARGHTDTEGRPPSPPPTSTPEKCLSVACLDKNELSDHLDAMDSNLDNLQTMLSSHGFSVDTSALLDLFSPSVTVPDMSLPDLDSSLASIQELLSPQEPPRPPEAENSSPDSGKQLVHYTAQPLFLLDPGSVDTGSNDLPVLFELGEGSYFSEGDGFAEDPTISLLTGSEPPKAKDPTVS
# Procedure, shortened: as §1
# ELF4 = ELF4 (Homo sapiens, UniProt Q99607 1-663); conditions: protein: recombinant; tags: N-terminal GST; dsDNA, one strand shown
# Chain of ELF4 (Q99607 whole entry): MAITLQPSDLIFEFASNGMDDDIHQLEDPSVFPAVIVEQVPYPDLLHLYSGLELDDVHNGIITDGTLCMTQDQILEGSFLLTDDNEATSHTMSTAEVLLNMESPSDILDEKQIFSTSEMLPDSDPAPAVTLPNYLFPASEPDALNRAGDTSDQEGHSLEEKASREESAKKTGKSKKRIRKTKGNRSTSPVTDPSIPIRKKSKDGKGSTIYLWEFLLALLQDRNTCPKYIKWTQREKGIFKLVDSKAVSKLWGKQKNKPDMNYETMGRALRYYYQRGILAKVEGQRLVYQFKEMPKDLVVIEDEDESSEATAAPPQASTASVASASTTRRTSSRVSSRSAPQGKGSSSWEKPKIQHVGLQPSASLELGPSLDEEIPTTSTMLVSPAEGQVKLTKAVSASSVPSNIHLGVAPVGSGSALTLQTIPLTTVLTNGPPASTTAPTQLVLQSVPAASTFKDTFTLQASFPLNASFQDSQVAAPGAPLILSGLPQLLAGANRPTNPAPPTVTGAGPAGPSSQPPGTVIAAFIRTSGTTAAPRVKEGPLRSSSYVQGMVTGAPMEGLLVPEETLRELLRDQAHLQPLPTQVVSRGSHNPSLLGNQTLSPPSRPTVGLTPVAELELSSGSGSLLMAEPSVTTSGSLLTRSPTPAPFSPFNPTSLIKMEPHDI
# Procedure, shortened: as §1
# ELK4 = target: T8, ELK4 (Homo sapiens, UniProt P28324-2 1-405); conditions: protein: recombinant; tags: N-terminal GST; dsDNA, one strand shown
# T8 sequence: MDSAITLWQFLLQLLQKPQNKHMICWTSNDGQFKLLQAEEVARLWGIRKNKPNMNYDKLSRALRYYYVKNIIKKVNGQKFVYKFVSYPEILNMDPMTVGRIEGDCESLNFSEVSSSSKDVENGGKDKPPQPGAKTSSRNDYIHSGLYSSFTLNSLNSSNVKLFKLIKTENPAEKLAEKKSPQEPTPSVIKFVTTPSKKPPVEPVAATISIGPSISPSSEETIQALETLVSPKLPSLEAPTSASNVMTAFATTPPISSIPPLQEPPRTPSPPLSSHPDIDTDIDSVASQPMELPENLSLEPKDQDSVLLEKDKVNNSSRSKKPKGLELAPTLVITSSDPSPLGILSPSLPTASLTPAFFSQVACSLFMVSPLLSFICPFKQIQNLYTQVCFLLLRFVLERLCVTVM
# Procedure, shortened: as §1
# ETV2 = target: T9, ETV2 (Homo sapiens, UniProt O00321 1-342); conditions: protein: recombinant; tags: N-terminal GST; dsDNA, one strand shown
# T9 sequence: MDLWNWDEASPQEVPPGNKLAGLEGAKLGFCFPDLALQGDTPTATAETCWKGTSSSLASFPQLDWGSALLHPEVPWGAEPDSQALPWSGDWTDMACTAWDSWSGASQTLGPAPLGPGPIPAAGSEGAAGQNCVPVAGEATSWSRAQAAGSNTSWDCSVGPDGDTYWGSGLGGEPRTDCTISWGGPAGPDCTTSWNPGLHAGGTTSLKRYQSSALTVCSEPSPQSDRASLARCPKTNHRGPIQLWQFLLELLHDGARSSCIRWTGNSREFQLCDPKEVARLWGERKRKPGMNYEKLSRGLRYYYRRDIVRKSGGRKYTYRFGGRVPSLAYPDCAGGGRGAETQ
# Procedure, shortened: as §1
# ELF3 = target: T10, ELF3 (Homo sapiens, UniProt P78545 1-371); conditions: protein: recombinant; tags: N-terminal GST; dsDNA, one strand shown
# T10 sequence: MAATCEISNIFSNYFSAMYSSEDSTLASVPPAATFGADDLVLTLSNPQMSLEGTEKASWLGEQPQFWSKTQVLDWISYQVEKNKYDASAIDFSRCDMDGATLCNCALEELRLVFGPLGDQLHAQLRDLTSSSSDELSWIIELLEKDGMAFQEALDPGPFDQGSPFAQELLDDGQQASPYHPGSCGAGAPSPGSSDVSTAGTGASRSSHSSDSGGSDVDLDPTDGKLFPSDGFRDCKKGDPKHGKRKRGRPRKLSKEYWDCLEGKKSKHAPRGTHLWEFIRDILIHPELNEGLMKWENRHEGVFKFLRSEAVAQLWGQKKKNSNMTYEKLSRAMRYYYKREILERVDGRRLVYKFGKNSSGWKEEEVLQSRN
# Procedure, shortened: as §1
# CRX = CRX (Homo sapiens, UniProt O43186 1-299); conditions: protein: recombinant; tags: N-terminal GST; dsDNA, one strand shown
# Chain of CRX (O43186 whole entry): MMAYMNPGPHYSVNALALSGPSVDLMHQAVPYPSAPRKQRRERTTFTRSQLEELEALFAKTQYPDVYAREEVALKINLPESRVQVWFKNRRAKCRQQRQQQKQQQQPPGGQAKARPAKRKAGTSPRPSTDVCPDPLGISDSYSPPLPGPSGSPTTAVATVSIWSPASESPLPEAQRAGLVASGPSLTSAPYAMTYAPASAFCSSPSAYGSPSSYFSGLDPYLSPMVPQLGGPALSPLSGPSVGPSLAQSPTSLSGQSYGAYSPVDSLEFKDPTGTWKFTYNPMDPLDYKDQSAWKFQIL
# Procedure, shortened: as §1
# ETV1 = ETV1 (Homo sapiens, UniProt P50549 1-477); conditions: protein: recombinant; tags: N-terminal GST; dsDNA, one strand shown
# Chain of ETV1 (P50549 whole entry): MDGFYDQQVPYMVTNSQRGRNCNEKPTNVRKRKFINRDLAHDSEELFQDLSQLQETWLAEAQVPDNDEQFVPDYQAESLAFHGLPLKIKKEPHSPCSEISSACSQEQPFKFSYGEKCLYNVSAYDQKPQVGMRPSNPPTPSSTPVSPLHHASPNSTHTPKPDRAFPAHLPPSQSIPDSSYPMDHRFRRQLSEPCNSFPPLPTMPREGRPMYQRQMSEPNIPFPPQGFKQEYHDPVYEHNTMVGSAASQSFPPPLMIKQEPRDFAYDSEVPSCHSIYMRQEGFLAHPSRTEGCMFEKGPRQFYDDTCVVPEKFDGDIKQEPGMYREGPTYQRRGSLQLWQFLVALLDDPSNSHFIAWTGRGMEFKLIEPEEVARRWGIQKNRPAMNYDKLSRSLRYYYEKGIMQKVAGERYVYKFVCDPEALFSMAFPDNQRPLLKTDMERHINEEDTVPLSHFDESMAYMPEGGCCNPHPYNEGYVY
# Procedure, shortened: as §1
sequence,measurement,setting,value
TTACGC,binding signal,FLI1,"1.15 fold enrichment (6-mer frequency, TF over GST control)"
same,binding signal,ELK1,"1.06 fold enrichment (6-mer frequency, TF over GST control)"
same,binding signal,GABPA,"1.07 fold enrichment (6-mer frequency, TF over GST control)"
same,binding signal,ERG,"1.08 fold enrichment (6-mer frequency, TF over GST control)"
same,binding signal,ELF1,"1.12 fold enrichment (6-mer frequency, TF over GST control)"
same,binding signal,EHF,"1.06 fold enrichment (6-mer frequency, TF over GST control)"
same,binding signal,SPI1,"1.07 fold enrichment (6-mer frequency, TF over GST control)"
same,binding signal,SPIB,"1.02 fold enrichment (6-mer frequency, TF over GST control)"
same,binding signal,ELK3,"1.21 fold enrichment (6-mer frequency, TF over GST control)"
same,binding signal,FEV,"1.1 fold enrichment (6-mer frequency, TF over GST control)"
same,binding signal,ETV5,"1.19 fold enrichment (6-mer frequency, TF over GST control)"
same,binding signal,HSF1,"1.39 fold enrichment (6-mer frequency, TF over GST control)"
same,binding signal,ELF4,"1.19 fold enrichment (6-mer frequency, TF over GST control)"
same,binding signal,ELK4,"1.04 fold enrichment (6-mer frequency, TF over GST control)"
same,binding signal,ETV2,"1.16 fold enrichment (6-mer frequency, TF over GST control)"
same,binding signal,ELF3,"1.01 fold enrichment (6-mer frequency, TF over GST control)"
same,binding signal,CRX,"1.81 fold enrichment (6-mer frequency, TF over GST control)"
same,binding signal,ETV1,"1.13 fold enrichment (6-mer frequency, TF over GST control)"
